Values joined by “and” are separate entries in the source; they are usually repeats but may differ in a detail not shown here. Equal entries are not always repeated. Values without a mark were called inactive. Inconclusive results are not listed. Active and inactive are the calls of the source. Unless noted, the call rests on the fitted dose curve; in most records, active means well fitted curve in the direction sought with a large enough effect; inconclusive means small, poorly fitted or top-dose-only effect, or another doubt; inactive means no such curve, though single readings can be large; an effect the other way counts as inactive or inconclusive.
Target: 3',5'-cyclic-AMP phosphodiesterase 4B (Homo sapiens) (UniProt Q07343)
Experiment: qHTS Assay for Inhibitors of PDE-IV (AID 607; active means well fitted activation curve with a large enough effect in the main read-out, with a control signal flat, not every such curve was filed as active; further: % of control where 0% means no effect)
Conditions: HEK293 ACTOne CNG channel cells, membrane potential fluorescence; series mostly up to 22.9 µM; activation (PDE inhibition): at the top concentration
Summary of the method: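 The readout is membrane depolarisation from a cAMP-sensing CNG channel, detected with a potential dye at ex 535/em 590. Cells were HEK293-derived (endogenous PDE-IV) at 1000 cells/well, titrated up to 22.9 uM final.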

3',5'-cyclic-AMP phosphodiesterase 4B (Homo sapiens), sequence (Q07343 whole entry, looked up): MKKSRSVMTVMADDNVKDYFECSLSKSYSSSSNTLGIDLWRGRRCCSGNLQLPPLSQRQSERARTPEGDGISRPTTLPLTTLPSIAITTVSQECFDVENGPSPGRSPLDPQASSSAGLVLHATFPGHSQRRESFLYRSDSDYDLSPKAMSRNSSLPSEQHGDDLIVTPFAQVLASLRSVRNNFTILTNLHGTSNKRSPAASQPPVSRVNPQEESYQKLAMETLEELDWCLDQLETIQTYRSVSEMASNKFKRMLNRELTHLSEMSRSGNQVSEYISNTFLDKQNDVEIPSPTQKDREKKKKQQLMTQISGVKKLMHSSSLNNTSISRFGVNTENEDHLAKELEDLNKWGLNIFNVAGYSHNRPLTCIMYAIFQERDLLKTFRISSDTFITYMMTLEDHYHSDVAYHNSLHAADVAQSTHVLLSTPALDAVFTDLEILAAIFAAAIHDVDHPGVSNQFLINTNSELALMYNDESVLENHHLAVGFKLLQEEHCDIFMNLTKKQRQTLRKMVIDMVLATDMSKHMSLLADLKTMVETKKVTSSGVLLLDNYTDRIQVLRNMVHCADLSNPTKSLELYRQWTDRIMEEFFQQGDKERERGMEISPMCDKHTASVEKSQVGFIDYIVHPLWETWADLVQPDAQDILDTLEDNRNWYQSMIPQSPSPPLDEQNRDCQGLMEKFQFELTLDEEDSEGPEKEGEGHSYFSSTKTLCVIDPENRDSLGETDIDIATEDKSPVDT

Compound	activation (PDE inhibition) [%]
Oc1ccc2c3c1O[C@H]1c4[nH]c5ccccc5c4C[C@]4(O)[C@H](C2)N(CC2CC2)CC[C@@]314	8.24
CN1C(=O)COc2c(C(=O)N[C@@H]3CN4CCC3CC4)cc(Cl)cc21	-31.9
Oc1ccc2c3c1O[C@H]1c4c(c5ccccc5n4Cc4ccccc4)C[C@]4(O)[C@H](C2)N(CC2CC2)CC[C@@]314	-11.1
CCCCCCC[n+]1ccc(-c2cc[n+](CCCCCCC)cc2)cc1	-16.2
C[C@H](N)Cc1c[nH]c2ccc(OCc3cccs3)cc12	8.42

Target: Cytochrome P450 3A4 (Homo sapiens) (UniProt P08684)
Experiment: qHTS Assay for Activators of Cytochrome P450 3A4 (AID 885); further: nearly all actives have a fitted effect of over 65% in size
Conditions: recombinant CYP3A4, Luciferin-PPXE luminescence, 60 min; series mostly up to 57.1 µM; activity change, positive = activation: at the top concentration
Summary of the method: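 Steps: enzyme/substrate mix dispensed; compound added, 10 min RT; NADPH regeneration solution added, 60 min RT; luciferin detection buffer stops reaction; 20 min later luminescence measured.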

Cytochrome P450 3A4 (Homo sapiens), sequence (P08684 whole entry, looked up): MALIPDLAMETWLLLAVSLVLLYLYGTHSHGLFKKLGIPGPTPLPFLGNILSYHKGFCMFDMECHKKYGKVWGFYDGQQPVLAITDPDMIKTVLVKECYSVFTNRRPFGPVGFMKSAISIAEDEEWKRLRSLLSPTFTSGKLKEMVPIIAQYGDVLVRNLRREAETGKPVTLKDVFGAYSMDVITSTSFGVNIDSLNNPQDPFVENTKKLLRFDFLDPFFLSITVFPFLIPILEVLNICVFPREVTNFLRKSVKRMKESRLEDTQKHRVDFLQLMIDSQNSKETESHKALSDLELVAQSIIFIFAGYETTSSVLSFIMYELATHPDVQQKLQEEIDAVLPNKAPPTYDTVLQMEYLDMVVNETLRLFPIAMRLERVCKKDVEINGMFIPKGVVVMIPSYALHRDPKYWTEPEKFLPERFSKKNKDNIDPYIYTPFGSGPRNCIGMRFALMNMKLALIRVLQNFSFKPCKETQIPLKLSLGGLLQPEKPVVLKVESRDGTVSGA

Compound	Potency	activity change, positive = activation [%]
Oc1ccc2c3c1O[C@H]1c4[nH]c5ccccc5c4C[C@]4(O)[C@H](C2)N(CC2CC2)CC[C@@]314	inactive	
Oc1ccc2c3c1O[C@H]1c4c(c5ccccc5n4Cc4ccccc4)C[C@]4(O)[C@H](C2)N(CC2CC2)CC[C@@]314		-61.6
CN(C(=O)Cc1ccc(Cl)c(Cl)c1)[C@H](CN1CCCC1)c1ccccc1		-80.9
C[C@H](N)Cc1c[nH]c2ccc(OCc3cccs3)cc12	inactive	

Target: Cytochrome P450 2D6 (Homo sapiens) (UniProt P10635)
Experiment: qHTS Assay for Inhibitors and Substrates of Cytochrome P450 2D6 (AID 891); further: potency means the concentration at half of the fitted maximal effect; nearly all actives have a fitted effect of over 60% in size
Conditions: recombinant CYP2D6, luciferin-ME EGE luminescence; series mostly up to 57.1 µM; activity change, negative = inhibition: at the top concentration
Summary of the method: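 Human CYP2D6 (5 nM) with 30 uM Luciferin-ME EGE (at Km) in 100 mM KPO4, compound preincubated 10 min, then NADPH regeneration system for 60 min at room temperature. Luciferin read by luminescence; normalized to 1.43 uM quinidine.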

Cytochrome P450 2D6 (Homo sapiens), sequence (P10635 whole entry, looked up): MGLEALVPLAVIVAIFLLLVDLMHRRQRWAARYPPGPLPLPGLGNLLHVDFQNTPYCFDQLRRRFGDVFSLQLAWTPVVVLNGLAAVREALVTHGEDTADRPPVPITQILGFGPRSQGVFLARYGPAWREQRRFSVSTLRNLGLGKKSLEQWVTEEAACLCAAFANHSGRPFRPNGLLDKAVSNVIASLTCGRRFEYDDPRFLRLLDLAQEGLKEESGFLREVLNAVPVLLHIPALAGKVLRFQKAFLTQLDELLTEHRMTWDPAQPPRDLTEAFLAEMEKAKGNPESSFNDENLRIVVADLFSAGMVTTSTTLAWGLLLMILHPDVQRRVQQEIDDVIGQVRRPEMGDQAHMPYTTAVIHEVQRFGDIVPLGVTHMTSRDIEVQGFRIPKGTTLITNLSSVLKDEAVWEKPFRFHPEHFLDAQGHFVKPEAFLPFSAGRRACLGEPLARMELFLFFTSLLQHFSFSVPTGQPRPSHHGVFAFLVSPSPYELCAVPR

Compound	Potency
Oc1ccc2c3c1O[C@H]1c4[nH]c5ccccc5c4C[C@]4(O)[C@H](C2)N(CC2CC2)CC[C@@]314	2.51 µM (active) and 631 nM (active)
CCCCCCC[n+]1ccc(-c2cc[n+](CCCCCCC)cc2)cc1	7.94 µM (active)
C[C@H](N)Cc1c[nH]c2ccc(OCc3cccs3)cc12	0.794 µM (active)

Target: DNA dC->dU-editing enzyme APOBEC-3G (Homo sapiens) (UniProt Q9HC16)
Experiment: qHTS for inhibitors of Vif-A3G interactions: Validation (AID 588379); further: 0% is about no effect
Conditions: Vif-A3G protein interaction assay; series mostly up to 46.1 µM; activity change, negative = inhibition: at the top concentration
Summary of the method: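 HeLa cells stably expressing Vif and A3G-eYFP, 700 cells/well, incubated overnight at 37 deg C, then exposed to compound overnight at 37 deg C. Inhibition of Vif-mediated degradation read as increased yellow fluorescence (Ex 488/Em 500-530) by laser-scanning cytometry.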

DNA dC->dU-editing enzyme APOBEC-3G (Homo sapiens), sequence (Q9HC16 whole entry, looked up): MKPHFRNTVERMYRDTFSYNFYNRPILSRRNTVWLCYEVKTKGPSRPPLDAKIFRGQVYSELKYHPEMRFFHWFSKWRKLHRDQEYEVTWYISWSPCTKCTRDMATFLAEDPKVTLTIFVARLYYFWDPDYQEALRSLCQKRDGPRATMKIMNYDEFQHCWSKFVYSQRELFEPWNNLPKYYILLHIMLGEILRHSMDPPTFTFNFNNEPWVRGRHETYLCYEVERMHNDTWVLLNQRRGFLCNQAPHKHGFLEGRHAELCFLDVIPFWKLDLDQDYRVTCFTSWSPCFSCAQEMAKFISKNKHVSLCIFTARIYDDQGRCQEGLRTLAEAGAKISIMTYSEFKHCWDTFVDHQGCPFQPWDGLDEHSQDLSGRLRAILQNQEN

Compound	activity change, negative = inhibition [%]
CN1CC[C@@]2(c3cccc(O)c3)Cc3nc4ccccc4cc3C[C@H]2C1	-0.572
Oc1ccc2c3c1O[C@H]1c4[nH]c5ccccc5c4C[C@]4(O)[C@H](C2)N(CC2CC2)CC[C@@]314	-3.59
CN1C(=O)COc2c(C(=O)N[C@@H]3CN4CCC3CC4)cc(Cl)cc21	0.671
Oc1ccc2c3c1O[C@H]1c4c(c5ccccc5n4Cc4ccccc4)C[C@]4(O)[C@H](C2)N(CC2CC2)CC[C@@]314	0.0033
CC(C)(O)[C@H]1O[C@@H]2CC[C@]3(C)[C@@]4(C)c5[nH]c6ccccc6c5C[C@@H]4CC[C@]3(O)C2=CC1=O	-2.84
CN(C(=O)Cc1ccc(Cl)c(Cl)c1)[C@H](CN1CCCC1)c1ccccc1	-0.647
CCCCCCC[n+]1ccc(-c2cc[n+](CCCCCCC)cc2)cc1	3.7
CN1[C@@H]2CC[C@H]1CC(OC(c1ccc(F)cc1)c1ccc(F)cc1)C2 (stereo not given in full)	0.585
C[C@H](N)Cc1c[nH]c2ccc(OCc3cccs3)cc12	-0.805

System: Zika virus NS2B-NS3 protease
Experiment: Primary screen GU AMC qHTS for Zika virus inhibitors (AID 1347154);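 further: 0% = no-inhibitor control and -100% = no-enzyme control; nearly all actives have a fitted effect of over 70% in size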
Conditions: Zika NS2B-NS3 unlinked protease, AMC fluorogenic substrate; series mostly up to 54.1 µM; activity change, negative = inhibition: at the top concentration
Summary of the method: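 Fluorogenic AMC-substrate cleavage by noncovalent NS2B-NS3 protease complex (25 nM, pH 8.0 Tris buffer with Tween 20) followed for 15 minutes at room temperature (~20% conversion). Percent inhibition from ex340/em450 signal change, fitted by 4-parameter Hill equation.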

Compound	activity change, negative = inhibition
CCCCC/C=C\C/C=C\C/C=C\CCCCCCC(=O)NCCO	14.4% [at 6.83 µM]
CCCCC[C@@H](/C=C/C=C\C/C=C\C/C=C\CCCC(=O)O)OO	15.4% [at 0.59 µM]
O=C(O)CCC(CP(=O)(O)O)C(=O)O (stereo not given)	-11%
CN1CC[C@@]2(c3cccc(O)c3)Cc3nc4ccccc4cc3C[C@H]2C1	17.7%
Oc1ccc2c3c1O[C@H]1c4[nH]c5ccccc5c4C[C@]4(O)[C@H](C2)N(CC2CC2)CC[C@@]314	10.3%
CCC(Oc1ccc(Cl)cc1)C(=O)OC1CC2CCC(C1)N2C (stereo not given)	4.16%
CN1C(=O)COc2c(C(=O)N[C@@H]3CN4CCC3CC4)cc(Cl)cc21	2.71%
O[C@@H]1CCCN2C[C@@H](O)[C@@H](O)C12 (stereo not given in full)	16.2% [at 194 µM]
CN(C(=O)Cc1ccc(Cl)c(Cl)c1)C(CN1CCCC1)c1cccc(N=C=S)c1 (stereo not given)	-3.31%

— PubChem BioAssay (NCATS)
